In the supplement of paper PMC3334620:
The full ranking holds about 33,000 sequences; the median of “E-score (-0.5 to 0.5)” is about -0.054, and the highest 2% start at about 0.35. This is one part of a sample in which the highest values are shown more often than they occur.

The sequences below were run against T1, Stb5 (UniProt P38699) (assay: PBM E-score (8-mer binding enrichment) (E-score (-0.5 to 0.5)); higher = stronger / more preferred TF binding). Settings: protein concentration: 200 nM; construct: GST-full length.
T1 sequence: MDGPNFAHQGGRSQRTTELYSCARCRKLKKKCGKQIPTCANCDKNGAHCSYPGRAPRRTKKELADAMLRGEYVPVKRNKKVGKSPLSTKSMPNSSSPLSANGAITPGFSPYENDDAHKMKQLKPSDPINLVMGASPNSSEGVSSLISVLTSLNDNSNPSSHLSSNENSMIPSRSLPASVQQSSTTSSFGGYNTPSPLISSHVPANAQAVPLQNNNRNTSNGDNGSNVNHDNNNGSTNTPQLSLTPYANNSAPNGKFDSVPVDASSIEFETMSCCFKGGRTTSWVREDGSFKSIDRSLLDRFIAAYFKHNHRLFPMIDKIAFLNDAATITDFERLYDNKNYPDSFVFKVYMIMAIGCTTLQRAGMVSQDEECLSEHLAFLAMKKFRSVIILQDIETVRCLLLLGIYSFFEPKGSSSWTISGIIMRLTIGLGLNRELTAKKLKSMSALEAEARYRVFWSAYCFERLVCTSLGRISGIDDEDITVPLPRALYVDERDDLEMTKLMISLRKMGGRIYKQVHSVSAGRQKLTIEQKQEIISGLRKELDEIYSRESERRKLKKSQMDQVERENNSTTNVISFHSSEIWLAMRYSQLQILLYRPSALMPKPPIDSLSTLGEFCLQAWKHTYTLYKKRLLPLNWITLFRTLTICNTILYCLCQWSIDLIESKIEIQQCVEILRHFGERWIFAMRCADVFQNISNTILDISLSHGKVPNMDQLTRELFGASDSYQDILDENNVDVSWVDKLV
Outline: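 Yeast transcription factors carrying a GST tag, as full-length proteins or DNA-binding domains, were produced by PURExpress in vitro transcription/translation. About 100-200 nM protein was applied to universal all-10-mer Agilent arrays, double-stranded by primer extension on fresh or once-stripped slides. Bound protein was detected with fluorescent anti-GST, and scans were normalised with masliner. The Universal PBM Analysis Suite gave each ungapped eight-base word, pooled with its reverse complement, an E-score, a modified Wilcoxon-Mann-Whitney statistic.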

| Sequence | PBM E-score |
| --- | --- |
| CGCCGCCA | 0.348 |
| TACTTTGA | -0.207 |
| ATCCCCCC | -0.0842 |
| ACACCGGC | 0.4 |
| CAGCTCCG | 0.136 |
| CTTTGACA | -0.135 |
| CTCCGCTA | 0.349 |
| AAGCGCCG | 0.396 |
| ATCTTTTA | 0.034 |
| CGCGGTTC | 0.205 |
| GCACTGGC | -0.0607 |
| TACGCCGA | 0.299 |
| AGTCGGGG | 0.363 |
| CGACACCC | 0.0971 |
| GATCCCGC | 0.232 |
| AAGTCCCT | -0.209 |
| GGGGGCTA | 0.0408 |
| ATTATTGG | 0.0592 |
| CGTTGTCC | -0.0582 |
| CCCCGCGG | 0.349 |
| CAGTTCGG | 0.206 |
| CTACTACC | 0.216 |

| Sequence | PBM E-score |
| --- | --- |
| AAATGCTA | -0.223 |
| CCTGCTGA | -0.216 |
| ACCGGTAC | 0.397 |
| AGCCGCCG | 0.215 |
| CTCGCCGA | -0.0352 |
| AGCCATAC | -0.269 |
| ATCTTTGA | -0.157 |
| AACCGGAG | 0.302 |
| CAGAGTGG | -0.19 |
| GGACGGAA | 0.133 |
| AGGCGACG | -0.112 |
| AAACCCGA | 0.395 |
| GAGTCGGA | 0.307 |
| AACCCGCG | 0.231 |
| AATTCCCA | -0.261 |
| CGGTGCGA | 0.384 |
| ACTCCGAG | 0.202 |
| CTTGTGGC | -0.163 |
| TGTGGGAA | -0.16 |
| CGGCGCCG | 0.309 |
| ATAGTACG | -0.0437 |
| CGGTCTCC | 0.195 |

| Sequence | PBM E-score |
| --- | --- |
| CGGGCCGA | 0.327 |
| CTTCACAC | -0.0447 |
| GCCGCGGC | 0.331 |
| TTGGACAA | -0.195 |
| CGCAAAGA | 0.016 |
| GGCGGTAA | 0.385 |
| GAACCTTC | -0.201 |
| CCACCGAC | 0.346 |
| CAACAATG | -0.0552 |
| AGCCGTTA | 0.0306 |
| AATCTCCG | 0.423 |
| CTACCGAA | 0.0544 |
| AGCACCGA | 0.476 |
| CGTCCGGC | 0.275 |
| CGGTCACG | 0.149 |
| CACCGAAG | 0.253 |
| ACTCCGGG | 0.327 |
| ATAGCACC | 0.396 |
| CGGAAATC | 0.0555 |
| ACCGCCGT | 0.38 |
| ATTCTTGG | -0.0109 |
| ATTAGTCC | 0.248 |

| Sequence | PBM E-score |
| --- | --- |
| TGCCGACA | 0.298 |
| ATCCCGAT | 0.238 |
| AACATCCC | 0.149 |
| AAGCGGCA | 0.344 |
| AGTCCGAT | 0.414 |
| TAACCCGA | 0.225 |
| ACCCTGTG | -0.19 |
| AAGGACCT | 0.00048 |
| ATAAACGA | 0.0369 |
| ACAGACGT | -0.141 |
| GCCCGCCC | 0.271 |
| AATACTGC | -0.0596 |
| CACCGGTG | 0.408 |
| AGGGGGGA | -0.38 |
| CATTTCTA | 0.0892 |
| CCCCCGGG | 0.237 |
| GCCCCGAA | 0.198 |
| CCCAAGGA | -0.0196 |
| TGTACGAA | -0.0429 |
| ACCTTAAT | 0.0412 |
